What all share (assay): DAPPL (digital affinity profiling via proximity ligation, sequencing); 10 mM Tris-HCl pH 7.5, 50 mM NaCl, 1 mM DTT, 4% glycerol, room temperature, 30 min; GST-TFs on glutathione beads, 16-mer random dsDNA library, 0.1% formaldehyde crosslink after washing; high values mean tight binding
In one assay the target is T1, FLI1 (Homo sapiens, UniProt Q01543 1-452).
T1 sequence: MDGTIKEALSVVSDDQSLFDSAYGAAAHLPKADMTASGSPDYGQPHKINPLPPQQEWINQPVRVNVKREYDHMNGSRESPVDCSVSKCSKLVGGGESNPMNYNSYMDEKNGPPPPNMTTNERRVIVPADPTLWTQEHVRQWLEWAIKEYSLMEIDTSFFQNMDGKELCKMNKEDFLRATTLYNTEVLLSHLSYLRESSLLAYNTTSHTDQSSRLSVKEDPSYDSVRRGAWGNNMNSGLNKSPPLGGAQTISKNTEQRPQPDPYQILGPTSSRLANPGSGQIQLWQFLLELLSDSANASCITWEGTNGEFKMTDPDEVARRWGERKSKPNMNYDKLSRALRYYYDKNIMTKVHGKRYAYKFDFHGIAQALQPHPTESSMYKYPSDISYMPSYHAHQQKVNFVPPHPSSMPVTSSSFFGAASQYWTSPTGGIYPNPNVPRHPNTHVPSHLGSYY
To be noted: protein: recombinant; tags: N-terminal GST; dsDNA, one strand shown. An outline of the steps:
(§1)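 Pools of DNA-barcoded human transcription factors, expressed in yeast as GST fusions on glutathione beads and combined with a tag-only sample, were incubated with 200 nmole of a 16-mer random double-stranded DNA library. Incubation took 30 min at room temperature in Tris/NaCl/DTT/glycerol buffer and was followed by washing, 0.1% formaldehyde crosslinking, proximity ligation (BsaI/T4 ligase, 1 h, 37 °C), PCR amplification and sequencing on an Illumina NextSeq500. Binding signal is the ratio of a hexamer's read frequency for a factor to its frequency for the tag-only sample.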

The next assay deals with T2, ELK1 (Homo sapiens, UniProt P19419 1-428).
T2 sequence: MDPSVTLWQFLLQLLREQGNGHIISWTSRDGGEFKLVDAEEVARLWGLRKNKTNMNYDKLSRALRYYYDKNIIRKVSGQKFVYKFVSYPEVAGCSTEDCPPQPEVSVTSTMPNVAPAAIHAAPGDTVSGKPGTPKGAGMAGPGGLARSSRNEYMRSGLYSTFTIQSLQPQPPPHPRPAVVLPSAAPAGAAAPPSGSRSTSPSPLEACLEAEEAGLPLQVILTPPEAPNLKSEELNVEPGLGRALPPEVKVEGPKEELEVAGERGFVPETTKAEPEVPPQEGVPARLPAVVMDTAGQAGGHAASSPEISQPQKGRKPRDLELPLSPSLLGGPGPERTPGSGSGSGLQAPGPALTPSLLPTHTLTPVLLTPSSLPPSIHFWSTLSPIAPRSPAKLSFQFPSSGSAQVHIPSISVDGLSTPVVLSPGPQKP
To be noted: protein: recombinant; tags: N-terminal GST; dsDNA, one strand shown. The essentials: as §1

The next assay has as its target T3, GABPA (Homo sapiens, UniProt Q06546 1-454).
T3 sequence: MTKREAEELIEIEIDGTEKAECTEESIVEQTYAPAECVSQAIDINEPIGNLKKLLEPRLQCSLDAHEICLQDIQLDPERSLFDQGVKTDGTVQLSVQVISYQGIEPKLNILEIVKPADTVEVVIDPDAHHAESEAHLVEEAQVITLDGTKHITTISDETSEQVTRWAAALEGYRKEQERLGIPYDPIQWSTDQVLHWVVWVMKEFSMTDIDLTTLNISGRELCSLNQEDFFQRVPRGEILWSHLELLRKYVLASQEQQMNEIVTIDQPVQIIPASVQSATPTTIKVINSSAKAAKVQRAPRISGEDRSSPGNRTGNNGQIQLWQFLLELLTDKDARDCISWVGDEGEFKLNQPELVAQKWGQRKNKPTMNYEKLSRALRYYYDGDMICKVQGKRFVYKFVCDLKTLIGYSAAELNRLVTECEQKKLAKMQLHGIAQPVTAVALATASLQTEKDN
To be noted: protein: recombinant; tags: N-terminal GST; dsDNA, one strand shown. An outline of the steps: as §1

For another assay, the target named is T4, ERG (Homo sapiens, UniProt P11308 1-479).
T4 sequence: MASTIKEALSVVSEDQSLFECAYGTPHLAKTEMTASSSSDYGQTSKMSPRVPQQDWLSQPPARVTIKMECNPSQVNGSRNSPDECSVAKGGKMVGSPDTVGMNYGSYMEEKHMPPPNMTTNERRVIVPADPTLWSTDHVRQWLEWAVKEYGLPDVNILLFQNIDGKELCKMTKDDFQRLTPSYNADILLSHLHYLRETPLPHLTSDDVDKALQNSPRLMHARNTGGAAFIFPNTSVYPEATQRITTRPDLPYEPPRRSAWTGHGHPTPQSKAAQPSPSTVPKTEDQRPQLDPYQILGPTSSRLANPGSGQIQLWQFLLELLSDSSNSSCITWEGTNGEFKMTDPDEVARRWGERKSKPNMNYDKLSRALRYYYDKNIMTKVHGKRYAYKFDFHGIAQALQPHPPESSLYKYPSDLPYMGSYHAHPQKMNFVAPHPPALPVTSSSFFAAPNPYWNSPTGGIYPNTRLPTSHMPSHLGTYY
As to conditions: protein: recombinant; tags: N-terminal GST; dsDNA, one strand shown. The essentials:
as §1

For another assay, the target named is ELF1 (Homo sapiens, UniProt P32519 1-619). As to conditions: protein: recombinant; tags: N-terminal GST; dsDNA, one strand shown. The essentials:
as §1

In another assay the target is T5, EHF (Homo sapiens, UniProt Q9NZC4 1-300).
T5 sequence: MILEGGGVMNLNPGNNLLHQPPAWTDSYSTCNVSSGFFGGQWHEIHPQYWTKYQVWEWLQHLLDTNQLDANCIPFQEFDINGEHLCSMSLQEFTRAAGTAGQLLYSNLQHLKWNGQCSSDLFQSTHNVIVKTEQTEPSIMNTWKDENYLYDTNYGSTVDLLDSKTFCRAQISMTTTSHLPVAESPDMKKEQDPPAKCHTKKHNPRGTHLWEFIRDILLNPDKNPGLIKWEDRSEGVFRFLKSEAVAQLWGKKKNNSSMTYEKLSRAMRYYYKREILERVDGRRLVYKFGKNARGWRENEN
As to conditions: protein: recombinant; tags: N-terminal GST; dsDNA, one strand shown. An outline of the steps:
as §1

The target in another assay is SPI1 (Homo sapiens, UniProt P17947 1-270). As to conditions: protein: recombinant; tags: N-terminal GST; dsDNA, one strand shown. The essentials: as §1
For the next assay, the target named is SPIB (Homo sapiens, UniProt Q01892 1-262). To be noted: protein: recombinant; tags: N-terminal GST; dsDNA, one strand shown. The essentials: as §1
SPIB, sequence (Q01892 whole entry): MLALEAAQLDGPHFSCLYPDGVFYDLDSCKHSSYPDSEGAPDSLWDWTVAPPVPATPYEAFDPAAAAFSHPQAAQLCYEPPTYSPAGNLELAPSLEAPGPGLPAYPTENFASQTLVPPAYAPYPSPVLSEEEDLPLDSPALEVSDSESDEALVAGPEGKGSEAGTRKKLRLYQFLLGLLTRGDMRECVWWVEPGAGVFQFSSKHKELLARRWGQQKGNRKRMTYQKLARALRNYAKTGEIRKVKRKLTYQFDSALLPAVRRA
A further assay addresses T6, ELK3 (Homo sapiens, UniProt P41970 1-407).
T6 sequence: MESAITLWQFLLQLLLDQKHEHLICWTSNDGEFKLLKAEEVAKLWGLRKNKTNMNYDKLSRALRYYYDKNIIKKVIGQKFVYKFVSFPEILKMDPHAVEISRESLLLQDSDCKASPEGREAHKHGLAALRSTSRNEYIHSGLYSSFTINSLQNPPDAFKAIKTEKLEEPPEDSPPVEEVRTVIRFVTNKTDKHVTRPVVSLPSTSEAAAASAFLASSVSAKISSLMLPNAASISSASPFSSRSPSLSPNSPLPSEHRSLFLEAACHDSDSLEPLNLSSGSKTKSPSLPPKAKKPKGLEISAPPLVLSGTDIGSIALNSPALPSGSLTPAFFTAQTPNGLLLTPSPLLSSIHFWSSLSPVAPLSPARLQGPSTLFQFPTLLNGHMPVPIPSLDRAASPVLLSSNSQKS
To be noted: protein: recombinant; tags: N-terminal GST; dsDNA, one strand shown. The essentials: as §1

For another assay, the target named is T7, FEV (Homo sapiens, UniProt Q99581 1-238).
T7 sequence: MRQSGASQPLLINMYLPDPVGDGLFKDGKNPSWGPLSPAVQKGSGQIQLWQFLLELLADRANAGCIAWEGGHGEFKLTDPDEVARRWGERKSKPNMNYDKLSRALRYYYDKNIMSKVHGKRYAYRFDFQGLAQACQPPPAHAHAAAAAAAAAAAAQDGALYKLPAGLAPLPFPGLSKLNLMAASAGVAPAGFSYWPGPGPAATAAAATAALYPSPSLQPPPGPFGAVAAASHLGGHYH
As to conditions: protein: recombinant; tags: N-terminal GST; dsDNA, one strand shown. An outline of the steps:
as §1

For a further assay, the target named is ETV5 (Homo sapiens, UniProt P41161 1-510). As to conditions: protein: recombinant; tags: N-terminal GST; dsDNA, one strand shown. The essentials:
as §1

A further assay addresses HSF1 (Homo sapiens, UniProt Q00613 1-529). As to conditions: protein: recombinant; tags: N-terminal GST; chain copies: 3; dsDNA, one strand shown. The essentials: as §1
In another assay the target is T8, SPIC (Homo sapiens, UniProt Q8N5J4 1-248).
T8 sequence: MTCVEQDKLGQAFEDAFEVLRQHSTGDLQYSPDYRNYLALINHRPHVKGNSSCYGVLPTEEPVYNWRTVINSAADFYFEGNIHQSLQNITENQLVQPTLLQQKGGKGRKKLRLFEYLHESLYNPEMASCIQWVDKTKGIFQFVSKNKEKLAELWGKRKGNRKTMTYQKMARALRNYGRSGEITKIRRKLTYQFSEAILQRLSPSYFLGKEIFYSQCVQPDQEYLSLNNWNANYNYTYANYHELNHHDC
To be noted: protein: recombinant; tags: N-terminal GST; dsDNA, one strand shown. An outline of the steps: as §1

The target in a further assay is ELF4 (Homo sapiens, UniProt Q99607 1-663). To be noted: protein: recombinant; tags: N-terminal GST; dsDNA, one strand shown. An outline of the steps:
as §1

Another assay has as its target T9, ELK4 (Homo sapiens, UniProt P28324-2 1-405).
T9 sequence: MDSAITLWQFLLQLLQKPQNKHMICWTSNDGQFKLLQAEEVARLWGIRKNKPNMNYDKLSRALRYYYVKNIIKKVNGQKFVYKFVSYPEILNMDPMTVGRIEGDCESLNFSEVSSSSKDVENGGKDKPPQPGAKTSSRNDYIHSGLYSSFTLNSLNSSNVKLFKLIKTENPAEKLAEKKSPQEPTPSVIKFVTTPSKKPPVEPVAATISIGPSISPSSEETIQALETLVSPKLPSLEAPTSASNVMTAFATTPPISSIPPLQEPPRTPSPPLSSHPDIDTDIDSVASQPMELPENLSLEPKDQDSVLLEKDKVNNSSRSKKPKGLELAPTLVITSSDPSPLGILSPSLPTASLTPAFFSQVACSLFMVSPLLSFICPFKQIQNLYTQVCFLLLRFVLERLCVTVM
As to conditions: protein: recombinant; tags: N-terminal GST; dsDNA, one strand shown. An outline of the steps:
as §1

For a further assay, the target named is T10, ETV2 (Homo sapiens, UniProt O00321 1-342).
T10 sequence: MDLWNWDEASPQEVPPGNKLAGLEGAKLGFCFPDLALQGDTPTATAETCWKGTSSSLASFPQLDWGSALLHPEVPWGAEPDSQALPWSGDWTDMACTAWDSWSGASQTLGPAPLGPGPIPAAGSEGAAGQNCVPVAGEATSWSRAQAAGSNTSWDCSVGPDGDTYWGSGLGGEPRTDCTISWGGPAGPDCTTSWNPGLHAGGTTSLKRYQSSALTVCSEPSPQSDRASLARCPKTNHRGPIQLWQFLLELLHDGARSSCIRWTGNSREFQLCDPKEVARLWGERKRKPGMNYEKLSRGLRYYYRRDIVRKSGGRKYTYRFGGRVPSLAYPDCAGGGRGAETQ
To be noted: protein: recombinant; tags: N-terminal GST; dsDNA, one strand shown. The essentials: as §1

A further assay concerns the target T11, ELF3 (Homo sapiens, UniProt P78545 1-371).
T11 sequence: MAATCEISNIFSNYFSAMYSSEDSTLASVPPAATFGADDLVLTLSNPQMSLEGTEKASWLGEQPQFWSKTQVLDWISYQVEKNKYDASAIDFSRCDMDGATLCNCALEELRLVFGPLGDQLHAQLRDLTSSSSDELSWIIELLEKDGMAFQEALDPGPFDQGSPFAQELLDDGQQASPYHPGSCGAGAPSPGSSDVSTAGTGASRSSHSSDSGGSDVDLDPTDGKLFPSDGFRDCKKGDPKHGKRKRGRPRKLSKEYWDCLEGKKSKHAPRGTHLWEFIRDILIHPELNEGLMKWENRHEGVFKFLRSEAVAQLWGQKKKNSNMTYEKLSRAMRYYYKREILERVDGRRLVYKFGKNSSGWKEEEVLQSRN
As to conditions: protein: recombinant; tags: N-terminal GST; dsDNA, one strand shown. The essentials:
as §1

The next assay deals with CRX (Homo sapiens, UniProt O43186 1-299). As to conditions: protein: recombinant; tags: N-terminal GST; dsDNA, one strand shown. An outline of the steps:
as §1

In a further assay the target is ETV1 (Homo sapiens, UniProt P50549 1-477). As to conditions: protein: recombinant; tags: N-terminal GST; dsDNA, one strand shown. The essentials: as §1
ETV1, sequence (P50549 whole entry): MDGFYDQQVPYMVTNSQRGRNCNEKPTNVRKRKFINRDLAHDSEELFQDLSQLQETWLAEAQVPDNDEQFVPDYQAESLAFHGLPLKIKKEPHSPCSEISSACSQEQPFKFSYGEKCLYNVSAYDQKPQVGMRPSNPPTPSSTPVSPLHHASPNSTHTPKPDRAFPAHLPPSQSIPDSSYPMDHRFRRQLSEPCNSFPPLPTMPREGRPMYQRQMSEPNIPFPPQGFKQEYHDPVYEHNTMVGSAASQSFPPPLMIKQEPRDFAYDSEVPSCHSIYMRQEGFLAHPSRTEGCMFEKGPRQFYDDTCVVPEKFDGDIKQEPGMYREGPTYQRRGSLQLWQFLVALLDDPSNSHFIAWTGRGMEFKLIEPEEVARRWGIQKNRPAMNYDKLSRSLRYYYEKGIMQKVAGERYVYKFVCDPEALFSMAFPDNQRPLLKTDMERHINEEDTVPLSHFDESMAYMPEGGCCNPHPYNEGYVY

ELF1, sequence (P32519 whole entry): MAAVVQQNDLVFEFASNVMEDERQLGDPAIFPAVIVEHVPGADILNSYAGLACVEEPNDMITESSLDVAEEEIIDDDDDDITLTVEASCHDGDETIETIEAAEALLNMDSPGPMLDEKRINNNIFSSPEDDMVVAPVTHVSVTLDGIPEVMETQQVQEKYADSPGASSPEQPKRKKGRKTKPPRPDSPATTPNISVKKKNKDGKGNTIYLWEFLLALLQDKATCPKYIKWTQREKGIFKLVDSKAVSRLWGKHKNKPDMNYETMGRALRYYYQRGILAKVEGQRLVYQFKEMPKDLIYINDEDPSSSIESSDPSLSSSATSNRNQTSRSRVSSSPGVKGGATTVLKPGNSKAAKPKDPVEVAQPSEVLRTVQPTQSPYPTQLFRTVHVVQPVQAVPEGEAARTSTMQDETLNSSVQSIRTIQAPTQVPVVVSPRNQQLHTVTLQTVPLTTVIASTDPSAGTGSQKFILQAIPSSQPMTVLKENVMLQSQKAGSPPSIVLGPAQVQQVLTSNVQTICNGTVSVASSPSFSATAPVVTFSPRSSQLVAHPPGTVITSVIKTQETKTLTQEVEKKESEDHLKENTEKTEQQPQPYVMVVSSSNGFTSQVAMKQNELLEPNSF
HSF1, sequence (Q00613 whole entry): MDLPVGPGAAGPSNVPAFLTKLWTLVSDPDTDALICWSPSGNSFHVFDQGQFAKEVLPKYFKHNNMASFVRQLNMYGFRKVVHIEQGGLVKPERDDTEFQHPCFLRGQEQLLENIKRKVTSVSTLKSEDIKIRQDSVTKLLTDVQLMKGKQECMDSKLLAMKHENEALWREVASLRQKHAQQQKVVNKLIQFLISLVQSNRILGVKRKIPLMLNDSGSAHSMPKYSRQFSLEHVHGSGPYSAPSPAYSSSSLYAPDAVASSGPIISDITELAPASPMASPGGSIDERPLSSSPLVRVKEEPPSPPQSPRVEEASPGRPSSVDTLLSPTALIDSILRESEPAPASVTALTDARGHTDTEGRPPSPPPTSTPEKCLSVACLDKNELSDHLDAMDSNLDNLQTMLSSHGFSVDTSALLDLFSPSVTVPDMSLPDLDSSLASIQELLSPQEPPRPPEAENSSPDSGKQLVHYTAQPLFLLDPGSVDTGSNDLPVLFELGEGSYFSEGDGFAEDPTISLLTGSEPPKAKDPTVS
ELF4, sequence (Q99607 whole entry): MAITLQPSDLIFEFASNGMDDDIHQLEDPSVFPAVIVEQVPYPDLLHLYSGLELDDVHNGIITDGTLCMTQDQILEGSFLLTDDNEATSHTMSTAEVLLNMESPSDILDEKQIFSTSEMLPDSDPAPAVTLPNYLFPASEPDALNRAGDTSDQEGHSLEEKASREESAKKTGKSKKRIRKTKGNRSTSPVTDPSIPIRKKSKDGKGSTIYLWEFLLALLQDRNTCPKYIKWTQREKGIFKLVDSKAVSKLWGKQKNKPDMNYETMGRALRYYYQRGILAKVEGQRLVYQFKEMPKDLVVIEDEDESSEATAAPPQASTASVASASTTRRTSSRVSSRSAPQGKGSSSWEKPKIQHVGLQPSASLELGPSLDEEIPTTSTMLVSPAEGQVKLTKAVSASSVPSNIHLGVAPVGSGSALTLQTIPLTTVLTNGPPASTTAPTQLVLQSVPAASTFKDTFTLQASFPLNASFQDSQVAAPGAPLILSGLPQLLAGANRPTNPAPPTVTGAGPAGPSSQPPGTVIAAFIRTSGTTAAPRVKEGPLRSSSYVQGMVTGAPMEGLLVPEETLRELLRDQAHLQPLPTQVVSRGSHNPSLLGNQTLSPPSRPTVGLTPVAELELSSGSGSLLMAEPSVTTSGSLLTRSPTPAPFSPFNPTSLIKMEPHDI
CRX, sequence (O43186 whole entry): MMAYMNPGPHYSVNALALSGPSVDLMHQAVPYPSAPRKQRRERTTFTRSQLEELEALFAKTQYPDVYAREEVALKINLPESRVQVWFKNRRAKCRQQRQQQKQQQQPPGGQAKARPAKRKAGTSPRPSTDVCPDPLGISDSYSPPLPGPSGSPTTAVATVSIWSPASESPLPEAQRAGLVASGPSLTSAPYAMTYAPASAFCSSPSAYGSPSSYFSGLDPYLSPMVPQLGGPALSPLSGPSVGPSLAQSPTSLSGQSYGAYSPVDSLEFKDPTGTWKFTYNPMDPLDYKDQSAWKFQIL
ETV5, sequence (P41161 whole entry): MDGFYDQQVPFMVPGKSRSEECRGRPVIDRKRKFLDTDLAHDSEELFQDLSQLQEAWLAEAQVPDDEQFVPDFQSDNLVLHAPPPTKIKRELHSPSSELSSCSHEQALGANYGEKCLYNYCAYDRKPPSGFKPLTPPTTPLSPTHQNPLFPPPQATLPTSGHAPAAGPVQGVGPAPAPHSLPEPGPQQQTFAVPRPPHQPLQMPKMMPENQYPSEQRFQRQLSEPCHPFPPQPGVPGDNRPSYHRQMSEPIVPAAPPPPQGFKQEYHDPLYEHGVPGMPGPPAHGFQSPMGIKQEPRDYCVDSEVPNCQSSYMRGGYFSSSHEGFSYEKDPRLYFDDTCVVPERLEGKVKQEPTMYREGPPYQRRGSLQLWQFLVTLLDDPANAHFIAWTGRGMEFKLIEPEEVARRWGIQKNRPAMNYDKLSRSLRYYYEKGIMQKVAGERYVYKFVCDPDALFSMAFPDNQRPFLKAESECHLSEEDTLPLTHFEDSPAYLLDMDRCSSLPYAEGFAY

In the case of TTCTTG, the binding signal was 1.42 fold enrichment (6-mer frequency, TF over GST control) with FLI1; 1.46 fold enrichment (6-mer frequency, TF over GST control) with ELK1; 1.5 fold enrichment (6-mer frequency, TF over GST control) in the assay with GABPA; 1.38 fold enrichment (6-mer frequency, TF over GST control) with ERG; 1.46 fold enrichment (6-mer frequency, TF over GST control) with ELF1; 1.56 fold enrichment (6-mer frequency, TF over GST control) with EHF. Further, the binding signal was 1.45 fold enrichment (6-mer frequency, TF over GST control) with SPI1; 1.39 fold enrichment (6-mer frequency, TF over GST control) with SPIB; 1.35 fold enrichment (6-mer frequency, TF over GST control) with ELK3; 1.29 fold enrichment (6-mer frequency, TF over GST control) with FEV; 1.41 fold enrichment (6-mer frequency, TF over GST control) in the assay with ETV5; 1.98 fold enrichment (6-mer frequency, TF over GST control) with HSF1. Further, the binding signal was 1.31 fold enrichment (6-mer frequency, TF over GST control) with SPIC; 1.43 fold enrichment (6-mer frequency, TF over GST control) in the assay with ELF4; 1.34 fold enrichment (6-mer frequency, TF over GST control) with ELK4; 1.18 fold enrichment (6-mer frequency, TF over GST control) with ETV2; 1.46 fold enrichment (6-mer frequency, TF over GST control) in the assay with ELF3; 1.55 fold enrichment (6-mer frequency, TF over GST control) with CRX. The binding signal with ETV1 is 1.47 fold enrichment (6-mer frequency, TF over GST control).

The values are drawn from PMC7862700, “An all-to-all approach to the identification of sequence-specific readers for epigenetic DNA modifications on cytosine”.
